Among all 48,000 compounds or so, about 13,000 (27%) showed an effect of 50% or more. The list shows a part of the results.
System: Wolbachia pipientis
Experiment: Anti-Wolbachia Cell-Based Screen
Type: functional
Parameters: scale not given: in the data most compounds retested in dose-response had high values
Conditions: 5 µM

| SMILES | Percent Effect |
| --- | --- |
| Cc1nc(CN2CCCC(NCc3csc(C(C)(C)C)n3)C2)no1 (stereo unspecified) | 82.03% |
| O=C(N1CCCC1)N1CCC(Nc2ccncn2)CC1 | 4.287% |
| Cc1nc(N)ncc1C(=O)N1CCCC(CCc2ccc(F)c(F)c2)C1 (stereo unspecified) | 95.78% |
| Cc1cc(CN2C[C@H]3CCC[C@@]3(COCC(=O)N3CCCC3)C2)no1 | -8.943% |
| CSC(C)C(=O)N1CCC(Oc2cc(C)ccc2F)(C(=O)O)CC1 (stereo unspecified) | -19.74% |
| Cc1cnn(CCC(=O)N2CCN(c3ncccc3Cl)CC2)c1 | 8.116% |
| CC(C)(C)c1ncc(C(=O)NCCNC(=O)c2ccccc2)s1 | 3.571% |
| COC(=O)c1ccc(Cn2nc(C)cc2C)c(F)c1 | -8.514% |
| CN(C)CC1CN(C(=O)Cc2ccccc2)Cc2nccn2C1.O=C(O)C(F)(F)F (stereo unspecified) | 102.6% |
| COc1ccc(C(=O)N2CCC3(CCC(=O)N(C(C)C)C3)CC2)cc1C | 7.605% |
| Cc1ccc(C(=O)N2CCn3cc(CN4CCCCC4)nc3C2)o1.O=C(O)C(F)(F)F | 18.27% |
| CCOCCOCc1cccc(CNc2cncc(-n3cccn3)n2)c1 | 5.599% |
| CCN(CCOC)C(=O)CCc1scnc1C | 1.791% |
| NC(=O)c1c[nH]nc1NC(=O)c1ccc(Cl)cc1 | 91.07% |
| CCN1CC2(CCC1=O)CCN(C(=O)c1ccc(Cl)cc1O)CC2 | -7.361% |
| CC(C)C(C(=O)N1CCC(N(C)c2cccnn2)CC1)n1cncn1 (stereo unspecified) | 6.546% |
| c1ccc(Oc2cc(CNCC3CNc4ccnn4C3)ccn2)cc1 (stereo unspecified) | 3.776% |
| CC(=O)Nc1ccc(-c2cn(CCn3c(C)cc(C)nc3=O)nn2)cc1 | -7% |
| COc1ccccc1-c1cc(C(=O)Nc2nc[nH]n2)[nH]n1 | 103.1% |
| CN1CCN(C[C@H]2CC[C@@H](Cc3ccc(CN4CCCC4)cc3)O2)CC1 | -1.169% |
| Cn1nc(C2CCNC2)c2c(C(=O)NCC(F)(F)F)cc(C3CC3)nc21 (stereo unspecified) | 104.4% |
| O=C(O)C(F)(F)F.O=C(O)C(F)(F)F.c1cncc(COCc2nnn3c2CN(Cc2ccsc2)CC3)c1 | 109.1% |
| N#Cc1cccc(CN2CCN(C(=O)C3CCC3)[C@@H]3CS(=O)(=O)C[C@@H]32)c1 | 2.28% |
| O=C(O)C(F)(F)F.c1ccc(OCc2nnn3c2CN(c2ncccn2)CCC3)nc1 | -15.4% |
| Cc1cccc(C(C(=O)NCc2nc(-c3cccnc3)no2)N(C)C)c1 (stereo unspecified) | -3.627% |
| Cc1cc(C(=O)N(C)Cc2ccccc2OCC(C)C)cc(=O)[nH]1 | 5.839% |

| SMILES | Percent Effect |
| --- | --- |
| COc1ccc(Cl)cc1CS(=O)(=O)Cc1noc(C)n1 | 18.18% |
| O=C(c1ccc(S(=O)(=O)NCC(F)F)cc1)N1C[C@H]2CNC[C@H]2C1 | 19.64% |
| Cc1cc(C)n(CC2CCCN2CCc2ccncc2)n1 (stereo unspecified) | -8.858% |
| Cc1ccc(N(C)CC(O)COCc2ccccc2)c(C)c1 (stereo unspecified) | -35.03% |
| CN(c1ccc(CNC(=O)c2c[nH]c(=O)c(Cl)c2)cc1)C1CCCCC1 | 0.5041% |
| COc1cc(C)ccc1OCc1nc(C(=O)N2CCCO2)co1 | -7.138% |
| CCn1ncc2c1C(COC)N(C(=O)Cc1cccs1)CC2 (stereo unspecified) | 110.7% |
| O=C(c1cccnc1)N1Cc2ccccc2OCC1Cn1ccnc1 (stereo unspecified) | 99.63% |
| Cn1cc(NC(=O)c2cccc(Cl)c2)c(=O)n(C)c1=O | -1.289% |
| COC(=O)c1cccn1C1CCN(C(=O)c2c(C)noc2C)CC1 | 105.8% |
| O=C(NC1CCS(=O)(=O)C1)c1sccc1OC(F)F (stereo unspecified) | 15.29% |
| Cc1ccc(C)c2c(C)c(C(=O)NCCC(=O)N3CCOCC3)oc12 | 9.055% |
| CCc1noc(CCC(=O)N2CCC(c3ccn[nH]3)C2)n1 (stereo unspecified) | 80.59% |
| CC(=O)NC(Cc1c[nH]c2cc(F)ccc12)C(=O)Nc1cnn(C)c1 (stereo unspecified) | -8.595% |
| CCCn1ncc(C(=O)NCCc2[nH]nc3c2CCCC3)c1C | 17.81% |
| CC1(C(=O)N2CCOCC2)CNCCO1.Cl (stereo unspecified) | 81.13% |
| O=C(CCNc1ncccn1)N1CCC(Nc2cccnn2)CC1 | 106.9% |
| O=C(NCCNc1ncccn1)N(Cc1ccc(F)cc1F)C1CC1 | -5.455% |
| CCCS(=O)(=O)N1CCC2(CN(c3ccsc3)C(=O)CN2C)C1.O=C(O)C(F)(F)F (stereo unspecified) | 2.599% |
| O=C(O)C(F)(F)F.O=C([C@@H]1CC[C@@H]2[C@@H](CCN2Cc2ccoc2)O1)N1CCCC1 | 8.52% |
| Cc1ccccc1CNC(=O)Cc1c(C)nc2cc(=O)[nH]n2c1C | 1.807% |
| O=C(NC1CC(F)(F)C1)[C@]12COC[C@H]1CN(Cc1ccsc1)C2 | -6.897% |
| CCc1nc(CCNC(=O)NC2CC(=O)N(C(C)(C)C)C2)cs1 (stereo unspecified) | 17.05% |
| CCN1CCC(CC(=O)N2CCN(c3ccccc3OC)CC2C)CC1 (stereo unspecified) | 10.24% |
| Cc1nn(CCO)cc1CN1CCCC1c1nc2c(C)cccc2[nH]1 (stereo unspecified) | -6.904% |
| Cc1nccn1C1CCCN(C(=O)c2ccnc(-n3ccnc3)c2)C1 (stereo unspecified) | 102.3% |

| SMILES | Percent Effect |
| --- | --- |
| COCCN1CCC(CNC(=O)CCc2cc(F)ccc2F)C1 (stereo unspecified) | -0.9804% |
| NC[C@H]1CC[C@H](C(NC(=O)CC2CCCC2)c2ccccn2)CC1 (stereo partly specified) | 151% |
| CC(C)[C@H](NS(C)(=O)=O)C(=O)NCc1cc(-c2ccccc2)nn1C | 107.7% |
| NC(=O)CC1CCCN(c2cncc(SCc3ccccc3)n2)C1 (stereo unspecified) | 107.6% |
| CCN(C)c1ncnc2c1CCN(C(=O)N1CCOCC1)CC2 | -3.195% |
| O=C(N1CCCC1)N1C[C@H]2CCC[C@@]2(COCc2ccccn2)C1.O=C(O)C(F)(F)F | 108.6% |
| CCCN1CCN(C(=O)c2ccc(Cn3cc(Br)cn3)cc2)CC1 | -5.49% |
| CN1CCN([C@@H]2CCN(Cc3ccc4cc(F)ccc4n3)C[C@H]2O)CC1 | -21.32% |
| Cc1nc(C2CCCC2)sc1C(N)=O | -5.82% |
| CCN(C(=O)c1cc(C)nc2ccccc12)C1CC(=O)NC1=O (stereo unspecified) | 9.266% |
| CC(C)[C@H](NS(C)(=O)=O)C(=O)NCc1cc(-c2cccc(Cl)c2)nn1C | 123.3% |
| CN1C(=O)C(c2ccccc2)CC12CCN(CCN)CC2 (stereo unspecified) | -103.7% |
| Cc1cc(F)ccc1N1CCCC(NC(=O)CCCn2ccnc2)C1 (stereo unspecified) | 114.8% |
| Cc1noc(CCNC(=O)c2ccc(Br)c(S(=O)(=O)N(C)C)c2)n1 | 13.21% |
| Clc1snnc1CN1CCCCC1Cn1cncn1 (stereo unspecified) | -4.6% |
| NCCn1cc(C(=O)NCc2ccccc2Cn2cccn2)nn1 | -26.32% |
| Cc1noc(CCCC(=O)N(CC2CCOC2)C2CC2)n1 (stereo unspecified) | -3.8% |
| c1ccc(CCCN2CC(n3cccn3)C2)cc1 | 3.552% |
| CC(C)(C)NC(=O)c1ccccc1NC(=O)c1ccncc1 | 2.582% |
| Cc1cc(N2CCOC(c3ccc(C(N)=O)cn3)C2)ncn1 (stereo unspecified) | 105.9% |
| N[C@@H]1c2ccccc2C2(CCN(C(=O)c3cncc(Cl)c3)CC2)[C@H]1O | -1.083% |
| Cc1c(CNC(=O)Nc2cccc3c2CCN3C)cnn1C | -8.63% |
| COC(C)c1cccc(NCc2ccsc2)c1 (stereo unspecified) | -13.03% |
| COc1ccc(S(=O)(=O)NCCC(O)c2cc(C)oc2C)c(C)c1 (stereo unspecified) | 2.617% |
| CSCCC(Nc1nc(C)cc(C)n1)C(=O)NCC1CCOCC1 (stereo unspecified) | 96.94% |
| CC(NC(=O)NCCc1cnn(C)c1)c1ccc(Cl)s1 (stereo unspecified) | 7.772% |

| SMILES | Percent Effect |
| --- | --- |
| CS(=O)(=O)N1CC[C@]2(C[C@H](Oc3ccccn3)CO2)C1.O=C(O)C(F)(F)F | 1.633% |
| O=C(O)C(F)(F)F.c1coc(CN2CCc3onc(Cn4cccc4)c3C2)c1 | -0.2735% |
| CCNc1cc2c(nn1)CCN(C(=O)CC1CCCCC1)C2 | -4.667% |
| CCN(CC1CCOC1)C(=O)c1ccccc1NS(=O)(=O)CC (stereo unspecified) | 0.4037% |
| CC(C)CCN1CCc2[nH]nc(C(=O)N3CC=CC3)c2C1.O=C(O)C(F)(F)F.O=C(O)C(F)(F)F | -3.7% |
| Cc1cc(CN2CCC(C3CCN(Cc4cccnc4)CC3)C2)[nH]n1 (stereo unspecified) | -58.7% |
| CC(=O)N1CCC(c2noc(C3CCC(=O)N3)n2)CC1 (stereo unspecified) | 120.5% |
| CCN(CC)S(=O)(=O)CC(=O)Nc1ccsc1 | -11.66% |
| Cn1cc(C[C@H]2[C@@H](O)CCN2C(=O)c2ccc[nH]2)cn1 | -3.734% |
| Cc1cnn(CC2CN(c3ncnc4ccsc34)CCO2)c1 (stereo unspecified) | -19.26% |
| CN(C)c1ncccc1CNC(=O)NCc1ccco1 | -3.644% |
| CC(=O)Nc1sccc1C(=O)C(C)(C)C | 20.74% |
| COCC(=O)NC[C@H]1CC[C@H](c2nnc(-c3cccnc3)o2)CC1 | 199.6% |
| COC(=O)c1cc2n(n1)CCN(C(=O)c1csc(CN(C)C)n1)C2 | 85.52% |
| COc1cc(C(=O)NCCc2cccc(C)c2)on1 | -13.11% |
| OCC(O)CN1CCc2onc(-c3ccc(C(F)(F)F)cc3)c2C1 (stereo unspecified) | -7.135% |
| CO[C@H]1CN(S(=O)(=O)c2ccc(C)cc2)C[C@@]12CCCO2 | 89.74% |
| Cn1cc(N2C(=O)CC[C@@H]3[C@H]2CCN3Cc2nccs2)cn1.O=C(O)C(F)(F)F | 92.26% |
| CN(C)c1ncnc2c1CCN(c1ccccc1)CC2 | 9.479% |
| CC(C)c1noc(CNc2ccc(OC(F)F)cc2OC(F)F)n1 | -33.16% |
| Cc1ccsc1CN(Cc1cccnc1)C1CC(C)(C)NC(C)(C)C1.O=C(O)CC(O)(CC(=O)O)C(=O)O | 106.7% |
| O=C(NCC1CC1)Nc1cnc2cc(Cl)ccc2c1O | -14.95% |
| CCn1c(C2CCN(C(=O)c3ccc4sc(C)nc4c3)CC2)n[nH]c1=O | -3.012% |
